Most compounds without a hit are left out; they make up all but 2.9% or so of the library.
PAFAH1B2 FP inh – PAFAH1B2 enzyme inhibitors, primary screen, biochemical, fluorescence polarization, human | 1.2% of 340,000 active | inhibition, % at 3.39 µM | Platelet-activating factor acetylhydrolase IB subunit alpha2 (Homo sapiens), P68402 | AID 492953, 2010 | recombinant PAFAH1B2, FP-rhodamine activity probe;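 active means inhibition above the mean of all tested compounds plus 3 SD, cut at about 24% in these data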;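 further: 0% = enzyme with DMSO and 100% = wells lacking PAFAH1B2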
Target sequence (P68402 whole entry, looked up): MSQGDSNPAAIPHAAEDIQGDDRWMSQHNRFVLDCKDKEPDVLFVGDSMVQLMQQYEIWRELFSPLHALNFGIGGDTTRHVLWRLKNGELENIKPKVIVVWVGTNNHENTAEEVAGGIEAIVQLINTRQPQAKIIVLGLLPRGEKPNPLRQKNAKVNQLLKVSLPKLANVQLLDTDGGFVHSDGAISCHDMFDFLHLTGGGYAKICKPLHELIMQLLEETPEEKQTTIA
PAFAH1B3 inh – PAFAH1B3 enzyme inhibitors, primary screen, biochemical, fluorescence polarization, human; Platelet-activating factor acetylhydrolase IB subunit alpha1 (Homo sapiens), Q15102; recombinant PAFAH1B3, FP-rhodamine probe; inhibition, % at 3.39 µM; 0.28% of 340,000 active; AID 492972, 2010;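 active means inhibition above the screen-wide average of all tested compounds plus 3 SD, cut at about 25% in these data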;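 further: 0% = enzyme with DMSO only and 100% = wells lacking PAFAH1B3 protein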
pPAFAH FP inh – pPAFAH enzyme inhibitors, primary screen, biochemical, fluorescence polarization, human; recombinant pPAFAH, FP-rhodamine probe fluorescence polarization; 1.5% of 330,000 active; inhibition, % at 3.39 µM; AID 463082, 2010;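 active means inhibition above the mean inhibition across the screen plus 3 SD, cut at about 25% in these data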;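 further: inhibitors block binding of the rhodamine activity-based probe so polarization drops; 0% = enzyme with DMSO and 100% = wells lacking pPAFAH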
PAFAH2 FP inh – PAFAH2 enzyme inhibitors, primary screen, biochemical, fluorescence polarization, human. recombinant PAFAH2, FP-rhodamine activity probe. inhibition, % at 3.39 µM. 0.99% of 340,000 active. AID 492956, 2010;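 active means inhibition above the mean over all tested compounds plus 3 SD, cut at about 30% in these data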;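 further: inhibitors block probe labeling of enzyme so polarization drops; 0% = enzyme with DMSO and 100% = wells lacking PAFAH2 protein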
LYPLA2 inh – LYPLA2 inhibitors, primary screen, counter-screen for PME1 inhibitor project, biochemical, fluorescence polarization, FP-Rh probe ABPP; Acyl-protein thioesterase 2 (Homo sapiens), O95372; recombinant LYPLA2; inhibition, % at 5.9 µM; 0.38% of 320,000 active; AID 2177, 2009;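 active means inhibition above the screen-wide mean plus 3 SD, limit set per campaign, cut at about 26% in these data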;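 further: 0% = LYPLA2 with DMSO and 100% = wells lacking LYPLA2 enzyme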
Target sequence (O95372 whole entry, looked up): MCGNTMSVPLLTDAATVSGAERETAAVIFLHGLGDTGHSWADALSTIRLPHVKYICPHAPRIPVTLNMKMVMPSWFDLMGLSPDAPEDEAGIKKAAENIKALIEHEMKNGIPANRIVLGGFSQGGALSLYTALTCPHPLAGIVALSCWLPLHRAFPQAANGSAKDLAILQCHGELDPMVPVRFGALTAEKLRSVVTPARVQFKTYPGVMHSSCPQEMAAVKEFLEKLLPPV
LYPLA1 counter – LYPLA1 inhibitors, primary screen, counter-screen for PME1 inhibitor project, biochemical, fluorescence polarization, FP-Rh probe ABPP; Acyl-protein thioesterase 1 (Homo sapiens), O75608; recombinant LYPLA1; inhibition, % at 5.9 µM; 0.16% of 320,000 active; AID 2174, 2009;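 active means inhibition above the mean of all tested compounds plus 3 SD, set per campaign, cut at about 14% in these data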;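 further: inhibitors block serine hydrolase probe labeling of LYPLA1 so polarization falls; 0% = enzyme with DMSO and 100% = wells lacking LYPLA1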
PAFAH2 confirm – PAFAH2 enzyme inhibitors, confirmation, biochemical, fluorescence polarization, human; shares compounds with PAFAH2 FP inh; recombinant PAFAH2, FP-rhodamine activity probe; inhibition, % at 3.39 µM; 65% of 2,300 active; AID 493030, 2011;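 active means mean inhibition over three repeats above a set limit taken from the earlier primary screen, cut at about 30% in these data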;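 further: inhibitor blocks binding of rhodamine activity probe so polarization falls; 0% = enzyme with DMSO and 100% = wells lacking PAFAH2 protein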
* hit, by the source's call; nt = no result shown.

SMILES	PAFAH1B2 FP inh	PAFAH1B3 inh	pPAFAH FP inh	PAFAH2 FP inh	LYPLA2 inh	LYPLA1 counter	PAFAH2 confirm
N#Cc1cccc(NC(=O)COC(=O)c2cccc(N3C(=O)c4ccccc4C3=O)c2)c1	-13	-13	10	67*	11	13	79*
Cc1ccc(S(=O)(=O)CC(O)COc2ccc(F)cc2Cl)c(C)c1 (stereo unspecified)	7	11	5	-3	1	-2	nt
O=C(CN(Cc1ccc(F)cc1)C(=O)CCC(=O)Nc1nccs1)NCc1ccccc1	7	4	3	-2	1	-3	nt
Cc1ccc(C(=O)ON=C2CCN(S(=O)(=O)c3ccccc3)CC2)cc1	1	3	14	90*	18	-1	89*
Cc1c(Cl)cccc1NC(=O)COC(=O)C12CC3CC(CC(O)(C3)C1)C2	-1	4	-2	43*	1	1	16
O=C(Nc1ccc2ncccc2c1)c1cccc(Br)c1	3	4	-2	-3	0	-6	nt
CCC(=O)c1ccc(OCC(=O)OCC(=O)Nc2c(C)n(C)n(-c3ccccc3)c2=O)cc1	1	4	7	-2	-3	1	nt
O=C(NCC1CCCO1)c1c(O)c2cccc3c2n(c1=O)CC3 (stereo unspecified)	3	0	0	0	4	6	nt
COC(=O)c1ccc(-n2c(C)cc(C(=O)CSc3cccc[n+]3[O-])c2C)cc1	2	6	16	2	5	-2	nt
Cn1c(C(=O)OCC(=O)NCc2ccco2)cc2sccc21	-5	19	14	45*	7	-2	22
N/C(CC(=O)Nc1ccc(F)cc1F)=N\OC(=O)c1cccs1	7	4	4	41*	0	10	26
CNC(=S)NNC(=O)CSCc1c(Cl)cccc1Cl	nt	nt	8	nt	4	4	nt
COc1cccc(C(=O)OCC(=O)N2CCc3ccccc32)c1OC	2	5	nt	43*	nt	nt	43*
CC1Cc2ccccc2N1C(=O)COC(=O)c1ccc(N(C)C)cc1 (stereo unspecified)	5	6	1	55*	1	1	55*
CCc1ccc(-n2cccc2/C=C2/C(=N)N3C(=NC2=O)SN=C3S(C)(=O)=O)cc1	2	-9	-2	-14	-1	-7	nt
Cc1ccc(N2C(=O)CC(Sc3ncn[nH]3)C2=O)cc1C (stereo unspecified)	2	0	8	-3	-4	-4	nt
O=C(COC(=O)C1C2CC3OC(=O)C1C3C2)Nc1ccc(Br)cc1 (stereo unspecified)	-3	0	2	79*	-9	-1	71*
CCOC(=O)N1CCC(NC(=O)c2cc3c(-c4ccc(Cl)cc4)nn(C)c3s2)CC1	1	4	-1	-5	-7	-5	nt
CS(=O)(=O)c1cccc(S(=O)(=O)N2CCCCCC2)c1	6	4	0	145*	4	-2	2
CN(C(=O)c1ccccc1C(=O)OCC(=O)Nc1cccc(Br)c1)c1ccccc1	-2	-4	2	76*	-1	-2	76*
N#Cc1cc(N2CCCCC2)c([N+](=O)[O-])cc1C#N	1	-4	2	-1	-4	-4	nt
O=C(COC(=O)c1ccccc1)Nc1ccccc1Br	-2	-7	10	36*	-4	2	25
CN(C(=O)c1ccco1)c1ccccc1C(=O)O	-1	3	1	2	4	2	nt
Cc1cc(C)cc(NC(=O)CCOc2ccccc2)c1	4	11	-1	-5	2	1	nt
O=C(NCC1CCCO1)C1CCCN(c2ncccn2)C1 (stereo unspecified)	4	0	-4	4	4	2	nt
SMILES	PAFAH1B2 FP inh	PAFAH1B3 inh	pPAFAH FP inh	PAFAH2 FP inh	LYPLA2 inh	LYPLA1 counter	PAFAH2 confirm
Cc1[nH]c2ccccc2c1C(C#N)(C#N)C1C(=O)c2ccccc2C1=O	9	8	13	31*	10	-1	28
O=C(COC(=O)/C=C/c1ccccc1)Nc1cccc(Oc2ccccc2)c1	-17	-3	-6	36*	-54	-18	32*
Nc1ccc2nc(-c3ccc(-c4nc5ccc(N)cc5[nH]4)cc3)[nH]c2c1	nt	nt	19	nt	-8	-12	nt
CSCC[C@H](NC(=O)OC(C)(C)C)C(=O)NCC1CCC(C(=O)N[C@@H](Cc2ccccc2)C(=O)O)CC1 (stereo partly specified)	1	-1	8	-5	1	2	nt
COc1ccc(CCNC(=O)CCOc2ccc(C)cc2)cc1OC	2	-6	7	-6	2	2	nt
COc1cccc(COC(=O)c2cc(S(=O)(=O)N3CCOCC3)ccc2Cl)c1OC	6	6	nt	4	nt	nt	nt
Cc1ccc(NC(=O)c2ccccc2NS(=O)(=O)c2ccc(Cl)s2)cc1	11	1	9	71*	2	-4	74*
O=C(OCC1CC(c2ccccc2)=NO1)c1ccco1 (stereo unspecified)	-2	8	-7	33*	4	0	24
COc1cc(OC)c(NS(=O)(=O)c2cccc(C(=O)OCC(=O)NCC3CCCO3)c2)cc1Cl (stereo unspecified)	3	-2	18	39*	-3	-1	31*
COc1ccc(Nc2oc(COc3ccc(Cl)cc3)nc2C#N)cc1	16	10	9	8	-4	-2	nt
Cc1nnsc1C(=O)N/N=C/c1ccccc1	2	0	-4	1	-4	-2	nt
CC(=O)Nc1ccc(C(=O)OCc2ccc(F)cc2)cc1	10	-2	-1	22	14	1	nt
CC(CCc1ccccc1)NC(=O)COC(=O)c1cccc(N(C)C)c1 (stereo unspecified)	1	-1	22	58*	3	0	36*
Cn1cnnc1SCC(=O)Nc1sc2c(c1C(N)=O)CCC2	14	22	34*	38*	-2	-9	12
COc1cc(SC)ccc1C(=O)OCC(=O)NC1CCCC1	11	7	21	68*	8	3	57*
CCN(CC)S(=O)(=O)c1ccc(N=Nc2c(N)[nH]c(=O)[nH]c2=O)cc1	1	3	0	4	3	3	nt
Cc1onc(-c2ccccc2)c1C(=O)NC(=S)Nc1sc2c(c1C#N)CCCC2	9	2	1	10	-2	-8	nt
Cc1cc(NC(=O)/C=C/c2ccc(Br)cc2)no1	2	5	-6	0	5	-2	nt
Cc1ccc(N2C(=O)C(CN3CCOCC3)C2c2ccccc2)cc1 (stereo unspecified)	3	9	0	3	11	1	nt
O=C(COC(=O)C1=COCCO1)NC1CCCCC1	3	2	2	57*	-4	-2	55*
CC1(C)C(/C=C/C=C/C=C/C=C2\N(CCCCS(=O)(=O)O)c3ccc4ccccc4c3C2(C)C)=[N+](CCCCS(=O)(=O)[O-])c2ccc3ccccc3c21	-12	-32	29*	43*	-25	-8	26
